Experimental data: PubChem BioAssay AID1159580 (chemical genetic matrix, 2015)
Several values for one entry are separate records, joined by “and”; a condition that tells them apart may be missing. Identical values can stand only once. Among all 5,500 compounds or so, about 2,000 (36%) were called active. Another 18% or so got no clear call; they are omitted. Some of the results follow. A number with no mark means an inactive call. No stated cut-off is given here; in the data, active means normalized growth mostly below about 0.91 (no sharp cut-off); inconclusive means no clear call, values can overlap the other calls; inactive means mostly above about 0.92.

Test: chemical genetic growth profiling, strain panel (AID 1159580);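 further: tested at 20 µM; growth read once vehicle control cultures reached saturation at 30 °C; 1 = growth at the plate median or of vehicle wells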
Settings: S. cerevisiae deletion strains, growth OD

**Q.** For `COc1cc(NC(C)CCCN)c2ncccc2c1` (configuration not stated), which normalized growth (locus YAL013W, strain DEP1, stronger effect = lower value) is on record?
**A.** Its normalized growth is 1.

**Q.** And the normalized growth (locus YAL021C, strain ccr4, stronger effect = lower value)?
**A.** The normalized growth was 0.972.

**Q.** And the normalized growth (locus YAL026C, strain drs2, stronger effect = lower value)?
**A.** The normalized growth was 1.02.

**Q.** What about the normalized growth (locus YAL030W, strain snc1, stronger effect = lower value) of the same compound?
**A.** Its normalized growth is 0.999.

**Q.** What about the normalized growth (locus YBL061C, strain skt5, stronger effect = lower value) of the same compound?
**A.** The normalized growth was 1.

**Q.** And the normalized growth (locus YBR009C, strain hhf1, stronger effect = lower value)?
**A.** Its normalized growth is 1.07.

**Q.** What about the normalized growth (locus YBR021W, strain FUR4, stronger effect = lower value) of the same compound?
**A.** The normalized growth was 0.988.

**Q.** What about the normalized growth (locus YBR023C, strain chs3, stronger effect = lower value) of the same compound?
**A.** Its normalized growth is 1.02.

**Q.** And the normalized growth (locus YBR171W, strain sec66, stronger effect = lower value)?
**A.** Its normalized growth is 1.01.

**Q.** What about the normalized growth (locus YBR229C, strain ROT2, stronger effect = lower value) of the same compound?
**A.** Its normalized growth is 1.

**Q.** And the normalized growth (locus YBR231C, strain swc5, stronger effect = lower value)?
**A.** The normalized growth was 0.984.

**Q.** And the normalized growth (locus YBR279W, strain paf1, stronger effect = lower value)?
**A.** The normalized growth was 1.01.

**Q.** And the normalized growth (locus YCL011C, strain gbp2, stronger effect = lower value)?
**A.** Its normalized growth is 1.01.

**Q.** And the normalized growth (locus YCL016C, strain dcc1, stronger effect = lower value)?
**A.** The normalized growth was 1.02.

**Q.** What about the normalized growth (locus YCL029C, strain bik1, stronger effect = lower value) of the same compound?
**A.** Its normalized growth is 1.02.

**Q.** What about the normalized growth (locus YCL061C, strain MRC1, stronger effect = lower value) of the same compound?
**A.** Its normalized growth is 1.

**Q.** What about the normalized growth (locus YCL069W, strain vba3, stronger effect = lower value) of the same compound?
**A.** The normalized growth was 1.01.

**Q.** And the normalized growth (locus YCR088W, strain abp1, stronger effect = lower value)?
**A.** The normalized growth was 1.

**Q.** And the normalized growth (locus YDL005C, strain med2, stronger effect = lower value)?
**A.** Its normalized growth is 1.

**Q.** What about the normalized growth (locus YDL035C, strain GPR1, stronger effect = lower value) of the same compound?
**A.** Its normalized growth is 1.

**Q.** What about the normalized growth (locus YDL040C, strain nat1, stronger effect = lower value) of the same compound?
**A.** The normalized growth was 1.

**Q.** What about the normalized growth (locus YDL074C, strain BRE1, stronger effect = lower value) of the same compound?
**A.** The normalized growth was 1.01.

**Q.** What about the normalized growth (locus YDL101C, strain DUN1, stronger effect = lower value) of the same compound?
**A.** The normalized growth was 1.02.

**Q.** What about the normalized growth (locus YDL134C, strain PPH21, stronger effect = lower value) of the same compound?
**A.** The normalized growth was 1.01.

**Q.** And the normalized growth (locus YDL185W, strain tfp1, stronger effect = lower value)?
**A.** Its normalized growth is 1.01.

**Q.** And the normalized growth (locus YDL192W, strain arf1, stronger effect = lower value)?
**A.** Its normalized growth is 1.01.

**Q.** And the normalized growth (locus YDR001C, strain nth1, stronger effect = lower value)?
**A.** Its normalized growth is 1.01.

**Q.** And the normalized growth (locus YDR069C, strain doa4, stronger effect = lower value)?
**A.** Its normalized growth is 0.977.

**Q.** What about the normalized growth (locus YDR101C, strain arx1, stronger effect = lower value) of the same compound?
**A.** Its normalized growth is 1.

**Q.** What about the normalized growth (locus YDR137W, strain rgp1, stronger effect = lower value) of the same compound?
**A.** The normalized growth was 1.03.

**Q.** And the normalized growth (locus YDR150W, strain NUM1, stronger effect = lower value)?
**A.** Its normalized growth is 1.01.

**Q.** And the normalized growth (locus YDR159W, strain sac3, stronger effect = lower value)?
**A.** The normalized growth was 0.993.

**Q.** And the normalized growth (locus YDR162C, strain NBP2, stronger effect = lower value)?
**A.** Its normalized growth is 1.01.

**Q.** And the normalized growth (locus YDR195W, strain ref2)?
**A.** The normalized growth was 0.99.

**Q.** What about the normalized growth (locus YDR297W, strain sur2, stronger effect = lower value) of the same compound?
**A.** Its normalized growth is 1.

**Q.** What about the normalized growth (locus YDR318W, strain mcm21, stronger effect = lower value) of the same compound?
**A.** The normalized growth was 1.

**Q.** And the normalized growth (locus YDR334W, strain swr1, stronger effect = lower value)?
**A.** Its normalized growth is 1.01.

**Q.** And the normalized growth (locus YDR335W, strain msn5, stronger effect = lower value)?
**A.** Its normalized growth is 1.

**Q.** And the normalized growth (locus YDR388W, stronger effect = lower value)?
**A.** Its normalized growth is 1.02.

**Q.** What about the normalized growth (locus YDR392W, strain spt3, stronger effect = lower value) of the same compound?
**A.** Its normalized growth is 0.875.

**Q.** And the normalized growth (locus YDR502C, strain sam2, stronger effect = lower value)?
**A.** The normalized growth was 1.

**Q.** And the normalized growth (locus YEL003W, strain gim4, stronger effect = lower value)?
**A.** Its normalized growth is 1.01.

**Q.** What about the normalized growth (locus YEL037C, strain rad23, stronger effect = lower value) of the same compound?
**A.** The normalized growth was 1.02.

**Q.** What about the normalized growth (locus YEL061C, strain CIN8 (second series), stronger effect = lower value) of the same compound?
**A.** The normalized growth was 1.

**Q.** What about the normalized growth (locus YEL061C, strain CIN8, stronger effect = lower value) of the same compound?
**A.** The normalized growth was 1.

**Q.** And the normalized growth (locus YER015W, strain faa2, stronger effect = lower value)?
**A.** The normalized growth was 0.989.

**Q.** What about the normalized growth (locus YER016W, strain bim1, stronger effect = lower value) of the same compound?
**A.** The normalized growth was 0.995.

**Q.** What about the normalized growth (locus YER110C, stronger effect = lower value) of the same compound?
**A.** Its normalized growth is 1.01.

**Q.** What about the normalized growth (locus YER111C, strain swi4, stronger effect = lower value) of the same compound?
**A.** Its normalized growth is 1.01.

**Q.** What about the normalized growth (locus YER155C, strain BEM2 (second series), stronger effect = lower value) of the same compound?
**A.** The normalized growth was 0.859 (active).

**Q.** And the normalized growth (locus YER155C, strain BEM2, stronger effect = lower value)?
**A.** The normalized growth was 0.999.

**Q.** And the normalized growth (locus YER167W, strain BCK2, stronger effect = lower value)?
**A.** The normalized growth was 1.01.

**Q.** What about the normalized growth (locus YFR010W, strain ubp6, stronger effect = lower value) of the same compound?
**A.** Its normalized growth is 1.01.

**Q.** And the normalized growth (locus YGL078C, strain dbp3, stronger effect = lower value)?
**A.** Its normalized growth is 1.01.

**Q.** And the normalized growth (locus YGL086W, strain mad1, stronger effect = lower value)?
**A.** Its normalized growth is 0.981.

**Q.** What about the normalized growth (locus YGL167C, strain pmr1, stronger effect = lower value) of the same compound?
**A.** The normalized growth was 1.01.

**Q.** And the normalized growth (locus YGL173C, strain kem1, stronger effect = lower value)?
**A.** Its normalized growth is 1.02.

**Q.** What about the normalized growth (locus YGL227W, strain vid30, stronger effect = lower value) of the same compound?
**A.** Its normalized growth is 0.999.

**Q.** What about the normalized growth (locus YGL240W, strain doc1, stronger effect = lower value) of the same compound?
**A.** Its normalized growth is 0.985.

**Q.** What about the normalized growth (locus YGL248W, strain PDE1, stronger effect = lower value) of the same compound?
**A.** Its normalized growth is 1.01.

**Q.** What about the normalized growth (locus YGL253W, strain hxk2, stronger effect = lower value) of the same compound?
**A.** Its normalized growth is 1.03.

**Q.** What about the normalized growth (locus YGR078C, strain PAC10, stronger effect = lower value) of the same compound?
**A.** The normalized growth was 1.02.

**Q.** And the normalized growth (locus YGR135W, strain pre9, stronger effect = lower value)?
**A.** Its normalized growth is 0.991.

**Q.** And the normalized growth (locus YGR229C, strain SMI1, stronger effect = lower value)?
**A.** The normalized growth was 1.01.

**Q.** What about the normalized growth (locus YGR252W, strain gcn5, stronger effect = lower value) of the same compound?
**A.** Its normalized growth is 0.961.

**Q.** And the normalized growth (locus YHR013C, strain ard1, stronger effect = lower value)?
**A.** Its normalized growth is 1.

**Q.** And the normalized growth (locus YHR027C, strain rpn1, stronger effect = lower value)?
**A.** Its normalized growth is 1.03.

**Q.** What about the normalized growth (locus YHR030C, strain SLT2, stronger effect = lower value) of the same compound?
**A.** The normalized growth was 1.01 and 1.05.

**Q.** What about the normalized growth (locus YHR079C, strain IRE1 (second series), stronger effect = lower value) of the same compound?
**A.** Its normalized growth is 1.01.

**Q.** And the normalized growth (locus YHR079C, strain IRE1, stronger effect = lower value)?
**A.** Its normalized growth is 1.05.

**Q.** What about the normalized growth (locus YHR094C, strain hxt1, stronger effect = lower value) of the same compound?
**A.** Its normalized growth is 1.01.

**Q.** What about the normalized growth (locus YHR129C, strain ARP1, stronger effect = lower value) of the same compound?
**A.** The normalized growth was 1.

**Q.** And the normalized growth (locus YHR142W, strain chs7, stronger effect = lower value)?
**A.** The normalized growth was 1.05.

**Q.** What about the normalized growth (locus YHR200W, strain rpn10, stronger effect = lower value) of the same compound?
**A.** Its normalized growth is 1.

**Q.** What about the normalized growth (locus YIL066C, strain RNR3, stronger effect = lower value) of the same compound?
**A.** The normalized growth was 1.01.

**Q.** What about the normalized growth (locus YIL073C, strain SPO22, stronger effect = lower value) of the same compound?
**A.** The normalized growth was 1.1.

**Q.** What about the normalized growth (locus YIL125W, strain kgd1, stronger effect = lower value) of the same compound?
**A.** The normalized growth was 1.01.

**Q.** And the normalized growth (locus YIR030C, strain dcg1, stronger effect = lower value)?
**A.** The normalized growth was 1.01.

**Q.** What about the normalized growth (locus YJL092W, strain hpr5, stronger effect = lower value) of the same compound?
**A.** The normalized growth was 0.995.

**Q.** And the normalized growth (locus YJL095W, strain BCK1 (second series), stronger effect = lower value)?
**A.** Its normalized growth is 1.02.

**Q.** And the normalized growth (locus YJL095W, strain BCK1, stronger effect = lower value)?
**A.** The normalized growth was 1 and 1.03.

**Q.** What about the normalized growth (locus YJL115W, strain asf1, stronger effect = lower value) of the same compound?
**A.** Its normalized growth is 1.01.

**Q.** What about the normalized growth (locus YJL129C, strain trk1, stronger effect = lower value) of the same compound?
**A.** The normalized growth was 1.04.

**Q.** What about the normalized growth (locus YJL134W, strain LCB3, stronger effect = lower value) of the same compound?
**A.** Its normalized growth is 1.

**Q.** What about the normalized growth (locus YJL154C, strain vps35, stronger effect = lower value) of the same compound?
**A.** The normalized growth was 1.

**Q.** What about the normalized growth (locus YJL164C, strain tpk1, stronger effect = lower value) of the same compound?
**A.** The normalized growth was 1.04.

**Q.** What about the normalized growth (locus YJL166W, strain qcr8, stronger effect = lower value) of the same compound?
**A.** The normalized growth was 0.964.

**Q.** What about the normalized growth (locus YJL168C, strain set2, stronger effect = lower value) of the same compound?
**A.** The normalized growth was 1.01.

**Q.** What about the normalized growth (locus YJL187C, strain SWE1 (second series), stronger effect = lower value) of the same compound?
**A.** Its normalized growth is 1.02.

**Q.** And the normalized growth (locus YJL187C, strain SWE1, stronger effect = lower value)?
**A.** Its normalized growth is 0.998.

**Q.** What about the normalized growth (locus YJR043C, strain POL32, stronger effect = lower value) of the same compound?
**A.** Its normalized growth is 0.995.

**Q.** And the normalized growth (locus YJR066W, strain TOR1, stronger effect = lower value)?
**A.** Its normalized growth is 0.977.
